Active and inactive are the calls of the source. The rule behind the calls is not given here.
Assay: PC3M Cytotoxicity Assay for Compounds that Inhibit the Perinuclear Compartment: SAR
Conditions: PC3M-GFP viability, ATPLite luminescence, 24 h
From the text: The perinucleolar compartment (PNC) is a non-membrane-bound nuclear subdomain that is associated with but structurally distinct from the nucleolus. The PNC is a heritable trait, in which the number of PNCs per cell in daughter cells often mimics that of their mother cells. The PNC is heterogeneous in shape, is stable through interphase, disassembles during mitosis, and reassembles in early G1. The PNC is concentrated with newly synthesized RNA polymerase III (pol III) RNAs (MRP RNA, RNAse P H1 RNA, hY RNAs[hY1, 2, 5], Alu RNA, and SRP [7SL] RNA) and RNA binding proteins (nucleolin, PTB, CUG-BP, KSRP, Raver1, Raver2, and Rod). […] Extensive in vitro studies have shown that the PNC is unique to tumor cells and preferentially forms in tumor cells derived from solid tissues. Examination of cancer cell lines from various origins and malignant capacities has shown that PNC prevalence correlates with the malignancy of tumors and has the potential to be developed as a pan-cancer prognostic marker. […] Although the PNC is associated with a DNA locus and a handful of components have been identified, much remains to be investigated regarding the structure and function of the PNC and its mechanistic link to cancer. […]
1. […] Luminescencent signal was detected on a Viewlux CCD based imager (PerkinElmer) with a clear filter and a 30 second integration time. […]

SMILES	AC50
N=c1c2c(-c3ccccc3)c(-c3ccccc3)n(Cc3ccccc3)c2ncn1C1CCC(O)CC1 (stereo unspecified)	9.96 µM (active)

Reference: PubChem BioAssay AID588740 (National Center for Advancing Translational Sciences (NCATS), 2011)
